Data from PubChem BioAssay (Tox21).
Values joined by “and” are separate entries in the source; they are usually repeats but may differ in a detail not shown here. Equal entries are not always repeated. Records with an inconclusive call do not appear. Where a call stands in place of a potency, no number is given. Active and inactive are the calls of the source. Calls follow the shape of the dose curve; as a rule, active = well fitted cell-killing curve with a large enough effect in the repeat runs; inconclusive = weak or mixed curves, or effect the other way; inactive = no such curve, though single readings can be large or run the other way.

Assay: qHTS assay for identifying genotoxic compounds that show differential cytotoxicity against isogenic chicken DT40 cell lines with known DNA damage response pathways - Rev3 mutant cell line (AID 743014); also: nearly all actives have a fitted effect of over 55% in size
Conditions: chicken DT40 Rev3-/- viability, CellTiter-Glo, 40 h; series mostly up to 68.4 µM
Source text: National Center for Advancing Translational Sciences [NCATS]
NIH Chemical Genomics Center [NCGC]
U.S. Environmental Protection Agency [EPA]
National Institutes of Environmental Health Sciences [NIEHS]
National Toxicology Program [NTP]
U.S. Food and Drug Administration [FDA]
DNA repair pathways play a critical role in cellular homeostasis by repairing DNA damage induced by endogenous processes and xenobiotics. Isogenic chicken DT40 cell lines deficient in different DNA repair pathways can be used to identify genotoxic compounds and aid in characterizing the nature of the DNA damage induced. Two DNA repair-deficient cell lines with disrupted genes, Rad54/Ku70 or Rev3, were used to screen the Tox21 10K compound library. Possible genotoxicity was based on the presence of a significant increase in cytotoxicity in one or more of the DNA repair-deficient cell lines compared to that observed in the parental DNA repair-proficient cell line. CellTiter Glo viability assay (Promega, Madison, WI) was used to measure cell viability in these cells after compound treatment. This assay includes the data from the Rev3 mutant cell line.
Tox21 Assay Protocol Summary:
300 DT40 mutant cells in 5 uL/well were dispensed into white, solid-bottom 1536-well plates using a Multidrop Combi (ThermoFisher Scientific, Waltham, MA) dispenser. After the assay plates were incubated at 37 C/5% CO2 for approximately 0.5 hour, 23 nL of compounds dissolved in DMSO, positive controls or DMSO only was transferred into the assay plate by a pintool work station (Kalypsys, San Diego, CA). The assay plates were incubated at 37 C/5% CO2 for 40 hours. After 5 uL per well of CellTiter-Glo reagent was added into each well of the assay plates, the plates were incubated for 30 min at room temperature and the luminescence intensity of the plates was measured using a ViewLux (PerkinElmer, Shelton, CT) plate reader.
Potency is read from the fitted curve at half-maximal effect.

SMILES	Potency
CN(C[C@@H](CC[N+]12CCC(C3CCCCC3)(CC1)CC2)c1ccc(Cl)c(Cl)c1)C(=O)c1cc(C(F)(F)F)cc(C(F)(F)F)c1	9.69 µM (active)
O=C1c2ccccc2CN2C(=O)c3ccccc3CN12	inactive
NC(=O)[C@@H]1CCCN1C(=O)[C@H](Cc1cnc[nH]1)NC(=O)[C@@H]1CCC(=O)N1	inactive
O=C(CCCN1CCN2CCCC2C1)c1ccc(F)cc1 (stereo not given)	2.11 µM (active)
Cc1cc(CC(C)CC(C)(C)C)n(O)c(=O)c1 (stereo not given) (tested in a mixture with another compound)	11.9 µM (active)
CCc1cn([C@H]2C[C@H](O)[C@@H](CO)O2)c(=O)[nH]c1=O	inactive
O=C(CCCCCCCCc1cccnc1)N1CCC(C=C(c2ccccc2)c2ccccc2)CC1	24.3 µM (active)
CCCCCCCCCCCCN1CCCC1=O	30.6 µM (active)
C[S+](CC[C@H](N)C(=O)O)C[C@H]1O[C@@H](n2cnc3c(N)ncnc32)[C@H](O)[C@@H]1O (stereo not given in full)	inactive
C=N[C@@H](C(=O)N[C@@H]1C(=O)N2[C@@H]1SC(C)(C)[C@@H]2C(=O)O)c1ccccc1	inactive
CCCCCCCC/C=C\CCCCCCCC(=O)N(CCO)CCO	17.2 µM (active)
CC(=O)[C@]1(O)Cc2c(O)c3c(c(O)c2[C@@H](O[C@H]2C[C@H](N)[C@H](O)[C@H](C)O2)C1)C(=O)c1ccccc1C3=O	0.0211 µM (active)
COc1ccc([C@@H]2CC(=O)c3c(O)cc(O[C@@H]4O[C@H](CO[C@@H]5O[C@@H](C)[C@H](O)[C@@H](O)[C@H]5O)[C@@H](O)[C@H](O)[C@H]4O)cc3O2)cc1O	inactive
CCCCCCCCCCCCCCCCCCNC(=O)OC1CCN(C(=O)OC[C@H](COC(=O)N(Cc2cccc[n+]2CC)C(=O)c2ccccc2OC)OC)CC1	6.68 µM (active)
C=C1[C@@H]2CC[C@@H](C2)C1(C)C	inactive
Nc1nc(/C(=C/CC(=O)O)C(=O)N[C@@H]2C(=O)N3C(C(=O)O)=CCS[C@H]23)cs1	inactive
CC(C)(COP(=O)(O)OP(=O)(O)OC[C@H]1O[C@@H](n2cnc3c(N)ncnc32)[C@H](O)[C@@H]1OP(=O)(O)O)C(O)C(=O)NCCC(=O)NCCS (stereo not given in full)	inactive
CN(C)CCOc1ccc(/C(=C(/CCCl)c2ccccc2)c2ccccc2)cc1	2.66 µM (active) and 1.44 µM (active)
N=C(N)n1cccn1	inactive
CC(=O)N[C@@H](C=O)[C@H](O)[C@H](O)[C@@H](O)CO	inactive

SMILES	Potency
CCC1OC(=O)C[C@@H](O)[C@H](C)[C@@H](O[C@@H]2O[C@H](C)C[C@H](N(C)C)[C@H]2O)[C@@H](CC=O)C[C@@H](C)C(=O)/C=C/[C@]2(C)OC2C1C (stereo not given in full)	21.1 µM (active) and 8.41 µM (active)
COc1cc(NS(C)(=O)=O)ccc1Nc1c2ccccc2nc2ccccc12	0.0668 µM (active)
O=C1CCC(c2ccccc2)(C2CCN(Cc3ccccc3)CC2)C(=O)N1 (stereo not given)	inactive
NCC1CCC(C(=O)O)CC1 (stereo not given)	inactive
NC(N)=NCc1cccc(I)c1	8.41 µM (active) and 11.9 µM (active)
CC(=O)Nc1ccc(OC(C)=O)cc1	inactive
C=CCc1cc(S(=O)(=O)c2ccc(O)c(CC=C)c2)ccc1O	68.6 µM (active)
CO[C@H](C(=O)[C@@H](O)[C@@H](C)O)C1Cc2cc3cc(O[C@H]4C[C@@H](O[C@H]5C[C@@H](O)[C@H](O)[C@@H](C)O5)[C@@H](O)[C@@H](C)O4)c(C)c(O)c3c(O)c2C(=O)[C@H]1O[C@H]1C[C@@H](O[C@H]2C[C@@H](O[C@H]3C[C@](C)(O)[C@H](O)[C@@H](C)O3)[C@H](O)[C@@H](C)O2)[C@H](O)[C@@H](C)O1 (stereo not given in full)	84.1 nM (active) and 37.6 nM (active)
CC(C)COC(=O)OCN1C(=O)CN(CCN2CC(=O)N(COC(=O)OCC(C)C)C(=O)C2)CC1=O	inactive
CC1CCCC(C)N1NC(=O)c1ccc(Cl)c(S(N)(=O)=O)c1 (stereo not given)	inactive
CO/N=C(\C(=O)N[C@@H]1C(=O)N2C(C(=O)[O-])=C(C[n+]3ccc(N)n3CCO)CS[C@H]12)c1csc(N)n1	inactive
O=P(O)(O)C(O)(Cn1ccnc1)P(=O)(O)O	inactive
OCC1(CO)COC(C(Cl)(Cl)Cl)OC1	inactive
CC(=NCc1ccccc1)c1ccccc1O	inactive
CC(=O)OCC(=O)[C@@]1(O)CC[C@H]2[C@@H]3C[C@H](C)C4=CC(=O)C=C[C@]4(C)[C@H]3[C@@H](O)C[C@@]21C	inactive
O=C1c2ccccc2-c2n[nH]c3cccc1c23	11.9 µM (active)
O=C1CC[C@@H](C(=O)N[C@H]2C[C@@H]2c2ccccc2)N1	inactive
NC(=O)c1cc[n+](CC2=C(C(=O)O)N3C(=O)[C@@H](NC(=O)C(c4ccccc4)S(=O)(=O)[O-])[C@H]3SC2)cc1 (stereo not given in full)	inactive
O=C(O)CCCC/C=C(\c1ccccc1)c1cccnc1	inactive
O=C(CCN1CCC(c2ccccc2)C1)c1ccc2c(c1)OCCO2 (stereo not given)	4.73 µM (active)
